PriA SSB inh: blocks PriA binding to SSB C-terminal tail; inhibition, % at 33 µM; AID 1272365; AlphaScreen SSBct-PriA binding, biotinylated peptide; actives 0.6% (n = 430,000); in the data active = inhibition mostly above about 37%, no sharp cut-off; inactive = mostly below about 20%;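 note: plate controls were negative control peptide for no effect and reference peptide for full effect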
RN4220 kill: kills Staphylococcus aureus RN4220; S. aureus RN4220 growth, OD600, 16 h; inhibition, % (concentration not given with the values); AID 1259311; actives 0.33% (n = 330,000); in the data active = inhibition above about 85%;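 note: plate controls were untreated cells for no effect and reference antibiotic for full effect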
BJeLR lethal: BJeLR cell viability loss. BJeLR (HRASV12) viability, CellTiter-Glo ATP luminescence, 48 h. inhibition, % (no concentration beside the values). actives 0.17% (n = 300,000); in the data active = inhibition above about 50%
MazF activator: increases E. coli MazEF RNase cleavage of RNA | FAM/BHQ RNA-DNA oligo cleavage fluorescence, 5 h | activation, % at 20 µM | actives 0.32% (n = 350,000); in the data active = activation above about 50%
Target sequence (P0AE70 whole entry, looked up): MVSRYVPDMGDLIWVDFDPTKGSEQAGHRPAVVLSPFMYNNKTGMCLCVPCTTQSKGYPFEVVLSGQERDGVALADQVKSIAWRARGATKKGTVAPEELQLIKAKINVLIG
ugtP null kill: compounds lethal to S. aureus RN4220 ugtP deletion mutant; OD600 growth, 16 h; growth inhibition, % (test concentration not listed); actives 0.54% (n = 330,000); AID 1259309; in the data active = growth inhibition above about 68%;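 note: plate controls were untreated wells for no effect and antibiotic for full effect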
Numbers without * were called inactive; i = inactive; . = no result given. Most compounds without a hit are left out; they make up all but 1.2% or so of the library.

SMILES	PriA SSB inh	RN4220 kill	BJeLR lethal	MazF activator	ugtP null kill
CCCC(=O)Nc1ccc(Cl)c(-c2nc3ncccc3o2)c1	-3.7	2.7	-6.3	2.1	-4.0
O=C(NCc1ccc2c(c1)OCO2)c1ccc(S(=O)(=O)C(F)F)cc1	-12.1	2.8	4.6	1.3	2.8
COC(=O)CC1(C(=O)OC)Nc2cc(Cl)c(Cl)cc2S(=O)(=O)N1O (stereo unspecified)	.	.	.	122.6*	.
Cc1ccc(C(=O)Nc2nc(-c3ccccn3)cs2)o1	17.5	3.5	7.1	4.1	1.2
Cc1cc(C)n(-c2nc(-c3cccc(Cl)c3)cs2)n1	-45.5	-0.1	6.6	-11.4	88.4*
NC(=O)C1CCN(C2=C(NS(=O)(=O)c3ccc(Cl)cc3)C(=O)c3ccccc3C2=O)CC1	28.3	14.8	7.0	3.8	8.6
Cc1ccc(/C=N/NC(=O)Cc2cccn2C)cc1	i	.	6.9	-2.0	.
O=c1c2ccccc2cnn1-c1nc2ccccc2[nH]1	-1.3	2.3	82.2*	5.9	5.9
O=c1cc(-c2ccc(O)c(O)c2)oc2c1ccc1ccccc12	-13.5	-0.7	.	119.1*	4.8
NNc1nc(N)nc(-c2ccccn2)n1	151.5*	.	.	.	.
Cc1ccsc1[C@@H]1CC(=O)NC(SCC(=O)OCc2ccccc2)=C1C#N	2.0	.	.	.	.
CCCCCCn1c(=O)c(C(=O)NN=Cc2cccc(F)c2)c(O)c2ccccc21	6.3	59.7	.	.	100.0*
Cc1ccc(C(=O)Nc2nc(-c3ccccn3)cs2)cc1-n1cccc1	103.2*	.	.	.	.
CCN(CC)c1ccc2cc3ccc(N)cc3[n+](-c3ccccc3)c2c1	116.8*	.	.	.	.
CCC(C)C(=O)OCC1(c2ccc(C)cc2OC(=O)C(C)C)CO1 (stereo unspecified)	-3.7	.	53.0*	2.2	.
COc1ccc(Cl)cc1C(=O)Nc1ccc2c(c1)OCO2	-15.3	2.9	-1.7	3.5	-3.3
CCCOc1ccc(C(=O)NNC(=S)NC(=O)c2ccco2)cc1	1.6	86.8*	12.0	3.2	89.5*
COc1ccc(S(=O)(=O)Nc2cnn([C@H]3CCOC3)c2)cc1F	-11.0	.	.	.	.
O=C(CCCS(=O)(=O)Cc1ccccc1)N(Cc1ccccc1)c1nc2c(F)cc(F)cc2s1	-4.0	.	.	.	.
C/C(C=NNC(=O)c1ccccc1F)=C\c1ccccc1	2.1	6.2	.	.	8.5
Cc1oc(-c2ccc(Cl)cc2[N+](=O)[O-])cc1C(=O)Nc1cccc(F)c1	35.0*	.	.	.	.
O=[N+]([O-])c1ccc(NN=C2CC3CC=CC23)c([N+](=O)[O-])c1 (stereo unspecified)	52.1*	34.6	.	.	18.9
O=C1c2ccccc2C(=O)N1c1nc2nccc(-c3ccccc3)n2n1	3.0	0.1	-4.6	1.6	0.5
O=[N+]([O-])c1cc([N+](=O)[O-])c(Oc2cccc3c2CCCC3)cc1NN1CCCCC1	-5.2	3.1	.	-10.8	0.7
Cc1csc(NC(=O)c2cc(C)on2)n1	-8.8	1.9	.	-2.3	3.1
SMILES	PriA SSB inh	RN4220 kill	BJeLR lethal	MazF activator	ugtP null kill
O=c1c(O)c(-c2ccc(O)cc2)oc2cc(O)cc(O)c12	7.9	1.3	-6.0	7.1	-10.2
O=C(Nc1ccc(F)c(Cl)c1)Nc1c[nH]c2ccccc12	54.0*	.	.	.	.
O=C(Nc1nc(-c2ccccn2)cs1)c1ccc(-n2cnnn2)cc1	48.3	.	.	.	.
O=C(CNC(=O)c1ccc(S(=O)(=O)N2CCCC2)cc1)N/N=C/c1ccc(Cl)cc1Cl	.	.	-1.5	74.3*	.
Cc1ccc(/C=C/C(=O)OCC(=O)NCc2ccccc2)o1	4.5	4.4	.	2.8	6.3
CC(=O)Nc1c(C)nc2ccc(Cl)cn2c1=O	-20.0	.	.	.	.
Brc1ccccc1Cn1cnc2ccccc21	2.4	6.8	-10.4	1.7	4.4
O=C(CCSc1ccc(Cl)cc1)c1ccco1	-11.5	1.6	-3.5	5.8	83.8*
O=C1CC(Cc2ccccc2)C(=O)N1Cc1ccco1 (stereo unspecified)	-1.3	.	-8.2	-5.8	.
Cc1cc(N)ccc1NC(=O)C(F)(F)F	4.0	.	.	.	.
N=c1c(C(=O)NCc2ccc3c(c2)OCO3)cc2c(=O)n3ccccc3nc2n1Cc1cccnc1	-3.0	3.5	-1.0	13.7	1.2
CCN(CC)CCC(=O)Nc1cccc2c1C(=O)c1ccccc1C2=O	18.3	.	3.0	-5.8	.
CC(=O)Nc1ccc(-c2sc(Nc3cccc4ccccc34)n[n+]2-c2ccccc2)cc1	62.9*	.	-0.3	4.3	.
CN(C)C(=O)CSc1cccc2cccnc12	94.2*	2.1	10.0	0.8	-0.4
O=C(Nc1nc(-c2ccccn2)cs1)C1c2ccccc2Oc2ccccc21	29.5	.	.	.	.
CC1(C)Cc2ccccc2C(=NC(Cc2c[nH]c3ccccc23)C(=O)O)N1 (stereo unspecified)	-5.5	3.6	6.5	9.8	-0.6
Cc1cc(N=Nc2ccc(Cl)cc2)cc(CN2CCCC2)c1O	72.0*	1.3	-6.4	-7.4	37.1
CCCOC(=O)c1c(-c2ccccc2)nc(CC)c(C(=O)SCC)c1CCC	-21.8	-1.7	.	-7.2	94.5*
COc1cc([N+](=O)[O-])c2ncsc2c1	6.6	8.5	1.8	-2.0	15.4
Cc1ccccc1NC(=S)N1CCC(NC(=O)c2ccco2)CC1	-0.2	0.3	.	15.4	3.2
O=C(c1csc(Nc2ccc(OC(F)F)cc2)n1)N1CCN(c2ncccn2)CC1	16.0	.	.	.	.
NCCc1nc(-c2ccccn2)n[nH]1	93.3*	.	.	.	.
O=S(=O)(O)c1cc(O)c(N=Nc2ccc(O)cc2O)c2ccccc12	87.2*	11.9	.	-1.1	-7.2
COC(=O)c1ccc(CC(C(=O)c2ccccc2)N(C)C)cc1 (stereo unspecified)	-6.5	5.5	-11.4	52.8*	12.5
CC1(c2ccccc2)NC(=O)N(CC(=O)Nc2nc(-c3ccccn3)cs2)C1=O (stereo unspecified)	75.2*	1.0	-10.9	-2.2	4.5
CCc1ccc(NC(=O)Nc2c[nH]c3ccccc23)cc1	38.0*	.	.	.	.
c1ccc(-c2nc(-c3ccccn3)nc(-c3ccccn3)n2)nc1	-12.2	8.2	-1.3	4.6	-11.6
